Bioassay records (PubChem BioAssay)
miR-21 reporter = qHTS Assay for Modulators of miRNAs and/orActivators of miR-21; HeLa miR-21 FLuc reporter, luciferase, 48 h; Potency, µM (top dose mostly 38.3 µM), without a hit: top-dose activity change, positive = activation, actives largely listed as activators; 340,000 tested, under 10 active; AID 2288, 2010;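 note: % of control where 0% means no effect; miR-21 action dims this reporter so a rising signal means less miR-21 action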
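Luminescence from a firefly luciferase reporter carrying a miR-21 binding site downstream, stably expressed under a CMV promoter in HeLa cells that make miR-21 endogenously, reports miRNA modulation after 48 h compound exposure up to approximately 40uM final.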
Sfp PPTase inh = qHTS Assay for Inhibitors of Bacillus subtilis Sfp phosphopantetheinyl transferase (PPTase); 4'-phosphopantetheinyl transferase ffp (Bacillus subtilis), Q9F4F7; Biochemical Sfp PPTase activity, qHTS; Potency, µM, for the others: largest response in the series, negative = inhibition, usual class: inhibitors; 310,000 tested, 3.5% active; AID 1490, 2009;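 note: the enzyme is Sfp with the accession as filed and its product quenches rhodamine fluorescence; potency is the fitted concentration of half-maximal effect; 0% = enzyme reaction without inhibitor and -100% = no enzyme wells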
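Fluorescence-quenching assay: 15 nM Sfp-PPTase preincubated 15 min at room temperature with compound, then 5 uM rhodamine-CoA and 12.5 uM BHQ-2-labelled YbbR peptide added. Fluorescence (ex 525/em 598 nm) read at start and after 30 min; difference gives rate.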
LMNA splice mod = qHTS Assay for Modulators of Lamin A Splicing; HeLa LMNA splicing GFP/RFP minigene ratio, 48 h; Potency, µM (doses to about 46.1 µM), for inactives: top-dose ratio change, negative = inhibition, usual class: inhibitors; 200,000 tested, 0.01% active; AID 1487, 2009; active = well fitted inhibition curve with a large enough effect in the signal ratio, with a control signal flat, not every such curve was filed as active; inconclusive = small, poorly fitted or top-dose-only effect, or effect the other way, or a change in a side signal; the % refers to the signal ratio; note: potency is the fitted concentration of half-maximal effect; % is set by controls: 0 for no effect and ±100 for the full control effect
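S3 HeLa stable clones carrying a lamin A-EGFP splicing minigene plus DsRed2 were seeded at 600 cells/well in Opti-MEM with 2% FBS, pin-dosed and incubated 48 h at 37°C. Acumen cytometry (488 nm) gave the GFP/RFP total-intensity ratio.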
JMJD2E inh = qHTS Assay for Inhibitors of Human Jumonji Domain Containing 2E (JMJD2E) | Lysine-specific demethylase 4E (Homo sapiens), B2RXH2 | AID 2147, 2009 | Potency, µM (titrated, usually from 57.1 µM), for the others: at the highest dose activity change, negative = inhibition, most hits filed as inhibitors | JMJD2E catalytic domain, FDH-coupled NADH fluorescence (FDH is formaldehyde dehydrogenase) | 230,000 tested, 1.6% active; active = well fitted inhibition curve with a large enough effect, not every such curve was filed as active; inconclusive = small, poorly fitted or top-dose-only effect, or another doubt; inactive = no such curve, though single readings can be large or run the other way;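 note: potency is the fitted concentration of half-maximal effect; 0% = wells with enzyme and -100% = buffer wells without enzyme; nearly all actives have a fitted effect of over 50% in size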
G9a block = qHTS Assay for Inhibitors of Histone Lysine Methyltransferase G9a | G9a H3K9 monomethylation, AlphaScreen, 2 h | Potency, µM (doses to about 102 µM), inactives show at the highest dose activity, negative = inhibition, usual class: inhibitors | 350,000 tested, 8.8% active | AID 504332, 2011; note: potency is the fitted concentration of half-maximal effect; % is set by controls: 0 for no effect and ±100 for the full control effect; nearly all actives have a fitted effect of over 75% in size
Target sequence (Q96KQ7 913-1193 limits assumed): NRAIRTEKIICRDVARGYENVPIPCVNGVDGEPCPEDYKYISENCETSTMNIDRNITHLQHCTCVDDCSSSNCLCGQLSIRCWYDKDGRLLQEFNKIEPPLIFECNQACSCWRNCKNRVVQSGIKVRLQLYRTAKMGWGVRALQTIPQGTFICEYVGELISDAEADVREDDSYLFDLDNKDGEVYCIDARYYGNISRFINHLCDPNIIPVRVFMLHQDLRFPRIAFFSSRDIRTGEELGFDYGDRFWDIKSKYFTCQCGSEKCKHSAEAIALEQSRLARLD
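Enzyme 20 nM + cpd, 15 min RT; add b-H3K9 pep 500 nM / SAM 20 uM; 2 h RT; anti-H3K9me1 Ab 0.5 ug/mL + SA donor / anti-rabbit acceptor beads 20 ug/mL each, 10 min; AlphaScreen read.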
ALDH1A1 inh = qHTS Assay for Inhibitors of Aldehyde Dehydrogenase 1 (ALDH1A1); Purified ALDH1A1, NADH fluorescence, propionaldehyde substrate; Aldehyde dehydrogenase 1A1 (Homo sapiens), P00352; Potency, µM (doses to about 75.3 µM), inactives show at the top dose activity, negative = inhibition, actives largely listed as inhibitors; 220,000 tested, 7.3% active; AID 1030, 2008; active = well fitted inhibition curve with a large enough effect, not every such curve was filed as active; inconclusive = small, poorly fitted or top-dose-only effect, or another doubt; inactive = no such curve, though single readings can be large or run the other way;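 note: potency is the fitted concentration of half-maximal effect; plate controls were no enzyme wells and a reference inhibitor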
Target sequence (P00352 whole entry, looked up): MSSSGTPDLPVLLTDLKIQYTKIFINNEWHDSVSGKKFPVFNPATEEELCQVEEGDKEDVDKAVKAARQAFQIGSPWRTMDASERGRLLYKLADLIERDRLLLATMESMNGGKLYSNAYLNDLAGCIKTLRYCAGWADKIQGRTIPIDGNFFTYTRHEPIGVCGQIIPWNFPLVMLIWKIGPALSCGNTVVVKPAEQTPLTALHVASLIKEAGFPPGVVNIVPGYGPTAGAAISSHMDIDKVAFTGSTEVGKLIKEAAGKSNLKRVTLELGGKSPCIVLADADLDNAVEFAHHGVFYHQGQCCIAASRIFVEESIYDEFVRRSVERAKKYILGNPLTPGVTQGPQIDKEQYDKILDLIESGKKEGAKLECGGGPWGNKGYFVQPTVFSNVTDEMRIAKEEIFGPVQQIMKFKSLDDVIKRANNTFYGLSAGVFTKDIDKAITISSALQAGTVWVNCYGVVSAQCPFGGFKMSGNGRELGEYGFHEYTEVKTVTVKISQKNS
An asterisk follows results filed as active; ? = inconclusive; . = not tested or not shown; [ ] = another dose, or the depositor's remark. This is a sample that favours compounds with a hit; in the whole collection about 13% have one here. Unless noted, calls come from the whole dose curve; as a rule, active = well fitted curve in the direction sought with a large enough effect; inconclusive = small, poorly fitted or top-dose-only effect, or another doubt; inactive = no such curve, though single readings can be large; an effect the other way counts as inactive or inconclusive.

SMILES	miR-21 reporter	Sfp PPTase inh	LMNA splice mod	JMJD2E inh	G9a block	ALDH1A1 inh
CC(=O)Nc1nonc1-c1nnc(SCc2ccccc2C)n1C	-12.6%	.	18.2%[46 µM]	.	-2.1%[59 µM]	.
COc1ccc(NC(=O)Cn2c(=O)n(-c3ccc(OC)cc3)c(=O)c3ccc(C(=O)NCc4ccc(C)cc4)cc32)cc1	-14.9%	.	.	.	5.6%[59 µM]	.
CC(CNC(=O)CCCn1c(=O)c2cccn2c2ccccc21)c1ccccc1 (stereo unspecified)	-4.6%	.	-6.2%[46 µM]	.	-41.9%[59 µM]	.
CC(C)CNS(=O)(=O)c1ccc(CCC(=O)NCc2ccncc2)cc1	-1.0%	-0.1%	.	-4.8%	.	-5.3%
Cc1cc2c(cc1S(=O)(=O)CCC(=O)N1CCC(C)CC1)OCC(=O)N2	?	.	?	.	15.3%[59 µM]	.
CCSc1ncc(Cl)c(C(=O)Nc2ccc(S(=O)(=O)N(C)c3ccccc3)cc2)n1	19.2%	.	.	.	-20.6%[59 µM]	.
Cc1cc2c(cc3c(=O)n(CC(=O)NCCCN4CC(C)CC(C)C4)ncn32)s1 (stereo unspecified)	-0.4%	14.0%	.	.	?	.
CN1CCN(NC(=O)c2cc(Br)ccc2Cl)CC1	-3.1%	1.8%	.	4.2%	-23.1%	0.1%
CCOc1ccc2nc(SC3CC(=O)N(c4ccccc4)C3=O)sc2c1 (stereo unspecified)	-29.3%	11.6%	?	?	?	14.1µM*
CC1(C)CC(=O)c2cc(N=C/C(C(=O)c3ccccc3)=C(\O)c3ccccc3)c(=O)oc2C1	-42.7%	-6.8%	0.1%[46 µM]	-16.3%	25.1µM*	?
CCOC(=O)c1c(CC(C)C)csc1/N=C/C1C(=O)CC(C)(C)CC1=O	-4.2%	0.6%	.	-13.3%	?	6.31µM*
COc1ccc(NC(=O)c2cn3c4c(ccc(Cl)c4c2=O)OC(C)C3)cc1OC (stereo unspecified)	-2.1%	.	-21.1%[46 µM]	.	-31.9%[59 µM]	.
CCOc1ccc2nc(N3CCCC(C(=O)NCCCN4C(C)CCCC4C)C3)sc2c1 (stereo unspecified)	-44.6%	3.4%	.	.	39.8µM*	.
Cc1ccccc1-n1c(SCC(=O)c2ccccc2)nnc1-c1ccc(F)cc1	?	.	-11.6%[46 µM]	.	19.2%[59 µM]	.
COc1ccccc1NCC(=O)N/N=C/C=C/c1ccccc1	-24.1%	-18.9%	-17.0%	?	28.2µM*	14.1µM*
O=C(CN1CCOc2ccccc21)NCc1cccs1	-6.9%	15.6%	-0.3%	-1.5%	?	-6.2%
CCCn1c(SCC(=O)c2cc(C)ccc2C)n[nH]c1=O	4.4%	-0.9%	-4.6%	3.2%	7.08µM*	-13.0%
O=C(NNc1cccc(Cl)n1)Nc1cccc(C(F)(F)F)c1	6.3%	-0.9%	?	6.7%	25.8%[59 µM]	20µM*
CCc1cc2ccccc2nc1SCC(=O)N1CCN(C(=O)c2ccco2)CC1	-0.7%	-6.8%	?	-1.6%	50.1µM*	-14.0%
Cc1ccc(NC(=S)NCc2ccc3c(c2)OCO3)cc1	-11.6%	-9.1%	-3.0%	-5.7%	2.6%[59 µM]	?
Cc1ccc(-n2c(=O)c3c(cnn3C)n(CC(=O)Nc3cccc(Cl)c3)c2=O)cc1	4.6%	.	.	.	0.6%[59 µM]	.
COc1ccccc1CN(C)CC(=O)Nc1ccc(Cl)cc1C(F)(F)F	-13.6%	?	-2.6%	-2.0%	8.91µM*	?
Cc1ccc(NC(=O)C2CCCN(c3cnccn3)C2)cc1Cl (stereo unspecified)	-6.6%	.	.	.	-8.3%[59 µM]	.
NC(=O)/C=C\C(=O)Nc1cccc(C(F)(F)F)c1	1.1%	-16.0%	?	1.5%	10µM*	2.82µM*
CCOC(=O)c1c(C)n(C)c2ccc(OC)c(NC(=O)CN3CCN(Cc4ccccc4)CC3)c12	-12.3%	2.7%	-2.9%	6.2%	-44.1%	-1.0%
SMILES	miR-21 reporter	Sfp PPTase inh	LMNA splice mod	JMJD2E inh	G9a block	ALDH1A1 inh
CN1CC(=O)NC1=NC(=O)c1cc(F)c(F)cc1Cl	0.9%	-20.6%	4.1%	-0.9%	31.6µM*	-5.3%
CC(C)NC(=O)C1CCN(C(=O)c2cc3sccc3n2Cc2ccc(Cl)cc2)CC1	?	.	.	.	9.2%[59 µM]	.
COc1ccc(C(=O)C(c2ccccc2)N2CCOCC2)cc1 (stereo unspecified)	-3.0%	-18.6%	?	-6.6%	50.1µM*	-12.6%
O=C(NNC(=O)C1C2CCCCC21)c1coc(=O)c(Br)c1 (stereo unspecified)	-8.3%	0.2%	.	?	44.7µM*	.
CCOc1ccc(N(CC(=O)NCC2CCCO2)S(=O)(=O)c2ccc(SC)cc2)cc1 (stereo unspecified)	6.5%	-28.3%	4.6%	-6.3%	?	3.98µM*
COc1ccccc1NC(=O)c1sc2nc3c(c(C(F)(F)F)c2c1N)CN(C(C)=O)CC3	7.3%	.	.	.	-12.1%[59 µM]	.
Cc1ccc(C)c2c1cc(C)c1nnc(SCC(=O)c3cccs3)n12	-13.4%	-4.4%	-16.4%	-2.5%	12.6µM*	?
Cc1ccccc1-n1c(SCC(=O)c2cc(C)n(C)c2C)nnc1-c1ccncc1	10.6%	2.4%	-12.3%	-6.5%	70.8µM*	?
COc1ccc(N(C2=NCCCS2)S(=O)(=O)c2ccc(C(C)(C)C)cc2)cc1	2.8%	7.2%	-9.9%[46 µM]	0.9%	17.8%	0.794µM*
Cc1ccc(S(=O)(=O)/N=C(/c2ccc(F)cc2)N2CCCC2)cc1	-5.8%	-8.0%	.	-0.4%	27.1%	-8.6%
CC(Sc1nnc2ccc3ccccc3n12)C(=O)Nc1ccc(Cl)cc1 (stereo unspecified)	-1.7%	.	22.4%[46 µM]	.	?	.
Cc1ccc(S(=O)(=O)N(CCCO)CC(O)CON=C2c3ccccc3-c3ccccc32)cc1 (stereo unspecified)	16.6%	-0.7%	-11.8%	-24.0%	-0.8%	8.91µM*
CN(C)CC/C=C1\c2cc(F)ccc2CSc2ccccc21	12.6%	79.4µM*	-5.2%	6.5%	-18.7%[59 µM]	5.2%
COc1cccc(C2/C(=C(\O)c3ccc4c(c3)OCCO4)C(=O)C(=O)N2c2nnc(C)s2)c1 (stereo unspecified)	-0.8%	-2.4%	.	.	-6.2%[0.501 µM]	.
CCc1cccc(OCC(=O)Nc2cc(Cl)ccc2-n2cncn2)c1	.	.	.	.	2.4%[12.7 µM]	.
Cc1ccc(C(=O)C2=C(O)C(=O)N(Cc3cccnc3)C2c2ccc(OC(C)C)cc2)o1 (stereo unspecified)	1.6%	-8.1%	.	.	.	.
CN1C(=O)/C(=C\C=C2/CCCN2C)N(C)C1=S	-22.0%	-10.7%	.	-27.6%	17.8µM*	-1.5%
CC(=O)Nc1cccc(NC(=O)CSc2nnc(Cc3cccn3C)n2-c2ccc(C)cc2)c1	-2.2%	?	-7.9%	4.8%	50.1µM*	5.8%
O=c1[nH]c2ccccc2n1Cc1ccccc1	-0.1%	-2.8%	-3.2%	12.8%	-14.4%[59 µM]	12.4%
